Laboratory results published in PubChem BioAssay AID583 (Sanford-Burnham Center for Chemical Genomics, 2007).
Where “and” joins values, the source holds several entries; their conditions need not be identical. Equal values may be shown once. In all, about 140,000 compounds went through this assay and about 80 (0.06%) were called active. No stated cut-off is given here; in the data, active means displacement above about 50%; inactive means the rest. The list comes from a sample in which actives are over-represented; it also holds similar structures and randomly drawn compounds.

Biological target: Heat shock 70 kDa protein 1A (Homo sapiens) (UniProt P0DMV8)
Sequence (P0DMV8 whole entry, looked up): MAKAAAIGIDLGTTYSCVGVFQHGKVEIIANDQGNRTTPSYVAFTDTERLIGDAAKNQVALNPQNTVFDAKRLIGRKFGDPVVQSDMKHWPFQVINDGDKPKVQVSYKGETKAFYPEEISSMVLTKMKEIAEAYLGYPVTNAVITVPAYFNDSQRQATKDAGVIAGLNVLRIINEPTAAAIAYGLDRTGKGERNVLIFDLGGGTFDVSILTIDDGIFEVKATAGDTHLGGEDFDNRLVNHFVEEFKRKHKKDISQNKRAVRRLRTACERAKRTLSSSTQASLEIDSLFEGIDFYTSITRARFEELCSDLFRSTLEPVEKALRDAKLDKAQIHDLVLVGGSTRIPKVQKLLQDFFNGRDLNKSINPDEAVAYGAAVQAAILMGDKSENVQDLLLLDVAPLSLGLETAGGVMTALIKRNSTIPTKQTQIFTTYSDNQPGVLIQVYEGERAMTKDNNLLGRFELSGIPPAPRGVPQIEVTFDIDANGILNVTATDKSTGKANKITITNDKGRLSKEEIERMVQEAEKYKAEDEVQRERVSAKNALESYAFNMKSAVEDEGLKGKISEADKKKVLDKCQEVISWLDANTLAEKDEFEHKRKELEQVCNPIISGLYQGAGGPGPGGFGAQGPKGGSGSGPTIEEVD
Experiment: small molecules displacing fluorescent ligand from Hsp70 – biochemical, fluorescence polarization, primary screen (AID 583);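 further: plate controls were vehicle for no effect and reference ligand for full effect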
Details: Hsp70 fluorescence polarization probe displacement, mP; at 20 µM; stronger effect = higher value

| Structure (SMILES) | displacement |
| --- | --- |
| C=CCN1C(=O)/C(=C\c2ccc(-c3ccc([N+](=O)[O-])cc3)o2)C(=O)NC1=S | 2.8% (inactive) |
| O=C(O)C1Nc2c(Cl)cc(Cl)cc2C2C=CCC12 (centres undefined) | 78% (active) |
| CC(C)c1c(O)nc(SCC(=O)Nc2ccc3c(c2)CCC3)[nH]c1=O | 1.5% (inactive) |
| Cc1cc(C)c(C(=O)CSc2n[nH]c(=O)n2C2CC2)cc1C | 0.8% (inactive) |
| COc1cccc(CN(CC2CCCO2)S(=O)(=O)c2ccc(S(=O)(=O)NCC3CCCO3)cc2)c1OC (centres undefined) | -2.5% (inactive) |
| O=C1N=c2ccccc2=C1c1sc(=Nc2ccccc2)n(-c2ccccc2)c1O | 5.2% (inactive) |
| COc1ccc(Cn2c3nc4ccccc4nc3c3c(=O)n(Cc4ccco4)c(C)nc32)cc1 | 2.5% (inactive) |
| CCOc1ccc(N(CC(=O)NC2CCCCC2)S(=O)(=O)c2ccc(Cl)cc2)cc1 | 2.4% (inactive) |
| O=C(CNC(=O)c1ccc(Cl)cc1Cl)c1ccccc1 | 1.6% (inactive) |
| CC(Oc1ccc2c3c(c(=O)oc2c1)CCCC3)C(=O)c1ccccc1 (centres undefined) | 2.3% (inactive) |
| N#CCOc1ccccc1/C=N/c1sc2c(c1C#N)CCCC2 | -0.5% (inactive) |
| CCCn1c(=N)n(CC(=O)C(C)(C)C)c2ccccc21 | 7.1% (inactive) |
| CCN(CC)CCCOc1c(Cl)cccc1Cl | 0.3% (inactive) |
| COC(=O)c1ccc(C(=O)OC)c(NC(=O)CSc2nnc(-c3ccccc3Cl)o2)c1 | 1.6% (inactive) |
| COc1ccc(OC)c(NC2=NC3(CCCC3)N=C(N)N2)c1 | 0.2% (inactive) and -1.2% (inactive) |
| Cc1ccc(C(=O)O)cc1-n1c(C)ccc1C | 67.8% (active) |
| CCOC(=O)c1c(C)[nH]c(C(=O)COC(=O)C(C)N2C(=O)C3CCCCC3C2=O)c1C (centres undefined) | -1.9% (inactive) |
| COc1ccc2c(c1)C1C=CCC1C(C(=O)O)N2 (centres undefined) | 31.6% (inactive) |
| CC(=O)NS(=O)(=O)c1ccc(NC(=O)c2ccc([N+](=O)[O-])cc2)cc1 | 6.8% (inactive) |
| CCCN1C(=O)/C(=C2\SC(=S)N(CCC(=O)O)C2=O)c2ccccc21 | -0.7% (inactive) |
| Cc1ccc(C)n1-c1cc(C(=O)O)cc(C(=O)O)c1 | 8.5% (inactive) |
| O=C1N=C(N=Nc2c(O)[nH]c3ccccc23)S/C1=C/c1ccc(Br)cc1 | 82.1% (active) |
| Cc1cc(Br)cc2c(N=Nc3cccc4cccnc34)c(O)n(C)c12 | 3.2% (inactive) |
| COc1ccc(N2C(=O)C3C(C2=O)N2CCCN2C3c2ccc(Cl)cc2)cc1 (centres undefined) | 2.3% (inactive) |

| Structure (SMILES) | displacement |
| --- | --- |
| CCOc1ccc(N2C(=O)/C(=C/c3ccc(N(CC)CC)o3)C(=O)NC2=S)cc1 | -73.8% (inactive) |
| CC(C)(C)NC(=O)c1cccc(N2C(=O)c3cccc([N+](=O)[O-])c3C2=O)c1 | 1.9% (inactive) |
| O=C(O)CCN1C(=O)/C(=C2\C(=O)N(Cc3ccccc3Cl)c3ccccc32)SC1=S | 53.2% (active) |
| COc1cccc(C(=O)CSc2nnc(COc3cccc4cccnc34)o2)c1 | 3.7% (inactive) |
| CC(=O)C(C(C)=O)c1c(Cl)c(O)c(O)c2c(C(=O)c3ccccc3)coc12 | 1% (inactive) |
| O=C1c2ccccc2C(=O)N1/N=C/c1ccc(O)cc1O | -1.5% (inactive) |
| O=c1ccc(Oc2nc(N3CCOCC3)nc(N3CCOCC3)n2)nn1-c1ccccc1 | 6.5% (inactive) |
| C=CCN1C(=O)/C(=C\c2ccc(OCc3ccccc3Cl)cc2)SC1=S | 56.5% (active) |
| O=C1NC(=O)N(c2ccc(Br)cc2)C(=O)/C1=C\C=C\c1ccco1 | -7.2% (inactive) |
| Nc1ccc2c(c1)C(=O)N(c1ccccc1)C2=O | 8.5% (inactive) |
| CC(=O)Nc1ccc(N2C(=O)c3cc4ccccc4cc3C2=O)cc1 | 5.1% (inactive) |
| Cc1ccc(NC(=O)c2ccccc2Br)cc1 | 1.9% (inactive) |
| O=C(c1ccc(N2CCN(C(=O)c3ccccc3F)CC2)cc1)c1cccc(F)c1 | -2.9% (inactive) |
| COc1ccc(OC)c(NC2=NC3(CCCCC3)N=C(N)N2)c1 | -6.7% (inactive) and 3.4% (inactive) |
| NC(=O)c1ccc(NC(=O)Cc2ccc(Cl)cc2)cc1 | -3.6% (inactive) |
| CC(=O)OC(/C(O)=C(\C#N)c1nc2ccccc2[nH]1)c1ccccc1 (centres undefined) | -1.2% (inactive) |
| Cc1cccc(-c2cc3nc(C)cc(NCCCN(C)C)n3n2)c1 | 4.1% (inactive) |
| N/C(=N\OC(=O)c1cccc(Br)c1)c1cccnc1 | 1.1% (inactive) |
| Cc1ccc(N2C(=O)c3ccc(C(=O)O)cc3C2=O)c(C)c1 | 0.7% (inactive) |
| COc1ccc(NC(=O)Cn2nc(C)c3ccccc3c2=O)cc1 | -1% (inactive) |
| COc1cc(/C=C2/SC(=S)NC2=O)cc(Cl)c1OCc1cccc2ccccc12 | 99.9% (active) |
| O=C1S/C(=C\c2cccs2)C(=O)N1c1cccc(Cl)c1 | -1.3% (inactive) |
| COc1cc(/C=C2/SC(=S)NC2=O)cc(Cl)c1OCc1ccc(Cl)cc1Cl | 94.8% (active) |
| COCCOC(=O)c1ccc(NC(=O)COc2ccc(C)c(C)c2)cc1 | 86.3% (active) |

| Structure (SMILES) | displacement |
| --- | --- |
| C=CCn1c2ccccc2c2nnc(SCC(=O)Nc3sc4c(c3C#N)CCCC4)nc21 | -2% (inactive) |
| O=C(NCc1ccc2c(c1)OCO2)C1COc2ccccc2O1 (centres undefined) | 3.3% (inactive) |
| COc1cc(C(=O)NC2CC3CCCC(C2)N3CC(=O)Nc2ccccc2)cc(OC)c1OC (centres undefined) | 2% (inactive) |
| Brc1ccc(/C=N/c2ncn[nH]2)cc1 | 3.3% (inactive) |
| CCOC(=O)C(=O)Nc1ccc(C(N)=O)cc1 | -0.8% (inactive) |
| O=C1NC(=O)N(c2ccc(Cl)cc2)C(=O)/C1=C/c1ccc(I)o1 | 15.2% (inactive) |
| O=C1NC(=S)S/C1=C/c1cc(Br)ccc1OCc1ccccc1Cl | 4.3% (inactive) |
| O=C(O)c1ccc(-n2cccc2)cc1O | -0.2% (inactive) |
| Cc1ccc(-c2ccccc2)n1-c1ccc(O)c(C(=O)O)c1 | 4.2% (inactive) |
| CCOC(=O)C(=O)Nc1ccc(NC(C)=O)cc1 | 56.6% (active) |
| Cc1c(Cl)ccc2c1NC(C(=O)O)C1CC=CC21 (centres undefined) | 95.7% (active) |
| COc1cc(/C=C2\SC(=Nc3ccc(C)c(Cl)c3)NC2=O)ccc1O | -0.7% (inactive) |
| CC(=O)NS(=O)(=O)c1ccc(NC(=O)c2ccc([N+](=O)[O-])c(C)c2)cc1 | 61.3% (active) |
| CC(=O)c1ccc(-n2c(C)ccc2C)cc1 | 6.4% (inactive) |
| O=C(NC1CC2CCCC(C1)N2C(=O)NC1CCCCC1)c1ccccc1 (centres undefined) | 0.4% (inactive) |
| Cc1c(Cl)cccc1N=C1NC(=O)/C(=C/c2ccc(O)c([N+](=O)[O-])c2)S1 | 13.2% (inactive) |
| CN(C)c1ccc(/C=C2\NC(=O)c3ccccc3C2=O)cc1 | 2.7% (inactive) |
| COc1cc(NC(=O)c2ccc3c(c2)OCCO3)ccc1NC(=O)c1ccco1 | -0.4% (inactive) |
| COc1ccc(/C=C/C(=O)Nc2nc(C)c(C)s2)cc1OC | -0.1% (inactive) |
| CCn1c2ccccc2c2cc(CN3CCN(C(=O)CC(C)C)CC3)ccc21 | -0.3% (inactive) |
| CN(C)c1ccc(/C=N/N=C2/NC(=O)C(Cc3ccc(Cl)cc3)S2)cc1 (centres undefined) | -3.1% (inactive) |
| C=CCN1C(=O)/C(=C\c2ccc(I)o2)C(=O)NC1=S | 0.9% (inactive) |
| Cc1cc(NC(=O)CN2CCN(c3ccccc3F)CC2)nc2c1c(=O)oc1ccccc12 | 1.7% (inactive) |
| Cc1ccc(C)n1-c1ccc(Cl)cc1C(=O)O | 104% (active) |

| Structure (SMILES) | displacement |
| --- | --- |
| CCN(CC)CCn1c2ccccc2n2cc(C(C)(C)C)nc12 | 0% (inactive) |
| Cc1ccc(C)n1-c1ccc(O)c(C(=O)O)c1 | 98.2% (active) |
| O=C1C(=Cc2ccc(I)o2)C(=O)c2ccccc21 | 10.7% (inactive) |
| Cc1cc(C)n(Cc2ccc(C(=O)O)cc2)n1 | -8.4% (inactive) |
| Cc1ccccc1-n1c(O)c(C=C2C=CC=N2)c(=O)[nH]c1=S | 44.3% (inactive) |
| Cc1ccc(C)n1-c1ccccc1C(=O)O | 92.7% (active) |
| O=S(=O)(c1cc(Cl)cc(Cl)c1O)c1cc(Cl)cc(Cl)c1O | 8.8% (inactive) |
| O=C1NC(=S)N/C1=C\c1ccc(-c2cc([N+](=O)[O-])ccc2Br)o1 | 51.2% (active) |
| CCCOc1c(Cl)cc(/C=C2/SC(=S)NC2=O)cc1OC | 1.3% (inactive) |
| Cn1c(O)c(/C=C2/C=CC=N2)c(=O)n(-c2ccccc2)c1=S | 53% (active) |
| Cc1cc(=O)[nH]c(SCC(=O)Nc2ccc(S(N)(=O)=O)cc2)n1 | 4.4% (inactive) |
| COc1cc(C(=O)O)c(-n2c(C)ccc2C)cc1OC | 6.6% (inactive) |
| Cc1c(C(=O)Nc2ccc3oc(-c4ccc(Cl)cc4Cl)nc3c2)cccc1[N+](=O)[O-] | -1.5% (inactive) |
| Cc1ccc(/C(N)=N/OC(=O)c2ccccc2F)cc1 | 2.5% (inactive) |
| Cc1cc(N2C(=O)NC(=O)/C(=C\c3ccco3)C2=O)ccc1Br | 40.3% (inactive) |
| CC(=O)Nc1ccccc1NC(=O)COc1ccc(Cl)cc1C | -3.3% (inactive) |
| COc1ccc(CCNC(=O)CSc2nc3ccccc3o2)cc1OC | 0.2% (inactive) |
| COc1ccccc1/C=N/NC(=O)C(=O)NCc1ccccn1 | -2.8% (inactive) |
| CC(NC(=O)c1c(NC(=O)c2ccco2)sc2c1CCCCC2)c1ccccc1 (centres undefined) | -6% (inactive) |
| N#Cc1c(NC(=O)CCCN2C(=O)c3ccccc3C2=O)sc2c1CCCC2 | 2.9% (inactive) |
| O=C(NN1CCOCC1)c1cc2ccccc2oc1=O | 1.1% (inactive) |
| NC1=NC(=O)/C(=C/c2ccc(-c3ccc([N+](=O)[O-])cc3Br)o2)S1 | 44.5% (inactive) |
